From PubChem BioAssay (NCI)
About 83,000 compounds went through this panel and 20% of them were active in at least one assay; those are over-represented in the sample as a whole.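 Values shown are percent growth following 48 h exposure of cells in 96-well plates to a single concentration of compound; below 10 was considered active.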 A number with no mark means an inactive call. Active and inactive are the calls of the source.

Legend:
Test in all cases: NCI-60 one-dose screen, 48 h (100 = growth as untreated, 0 = no growth, -100 = all killed)
Conditions in all cases: 10 µM unless noted
DU-145 prostate = tested on: DU-145 prostate
K-562 leukemia = tested on: K-562 leukemia
MALME-3M melanoma = tested on: MALME-3M melanoma
MDA-MB-231 breast = tested on: MDA-MB-231 breast
RXF 393 renal = tested on: RXF 393 renal
SF-268 CNS = tested on: SF-268 CNS
SF-295 CNS = tested on: SF-295 CNS
SF-539 CNS = tested on: SF-539 CNS
UACC-257 melanoma = tested on: UACC-257 melanoma
M14 melanoma = tested on: M14 melanoma
HCT-15 colon = tested on: HCT-15 colon
HT29 colon = tested on: HT29 colon
SNB-75 CNS = tested on: SNB-75 CNS
SNB-19 CNS = tested on: SNB-19 CNS
PC-3 prostate = tested on: PC-3 prostate
SK-MEL-5 melanoma = tested on: SK-MEL-5 melanoma
UACC-62 melanoma = tested on: UACC-62 melanoma
LOX IMVI melanoma = tested on: LOX IMVI melanoma
SK-MEL-28 melanoma = tested on: SK-MEL-28 melanoma
U251 CNS = tested on: U251 CNS

Row | SMILES | growth (DU-145 prostate) | growth (K-562 leukemia) | growth (MALME-3M melanoma) | growth (MDA-MB-231 breast) | growth (RXF 393 renal) | growth (SF-268 CNS) | growth (SF-295 CNS) | growth (SF-539 CNS) | growth (UACC-257 melanoma) | growth (M14 melanoma) | growth (HCT-15 colon) | growth (HT29 colon) | growth (SNB-75 CNS) | growth (SNB-19 CNS) | growth (PC-3 prostate) | growth (SK-MEL-5 melanoma) | growth (UACC-62 melanoma) | growth (LOX IMVI melanoma) | growth (SK-MEL-28 melanoma) | growth (U251 CNS)
1 | CCOC(CNC(=O)c1cccc([N+](=O)[O-])c1)OCC | 100% | 94% | 96.8% | 92.9% | 65.7% | 93.6% | 91.2% | 96.9% | 83.2% | 98.7% | 99.7% | 111% | 82.6% | 103% | 102% | 89.2% | 88% | 89.1% | 106% | –
2 | C#CC(OC(=O)N(C)C)(c1ccccc1)c1ccc(F)cc1 (configuration not stated) | 105% | 120% | 142% | 101% | 87.7% | 91.1% | 115% | 107% | 87.8% | 129% | 94.8% | 116% | 93% | 120% | 102% | 112% | 86.2% | – | 96.5% | –
3 | C=C(C)[C@@H]1CC[C@]2(C(N)=O)CC[C@]3(C)[C@H](CC[C@@H]4[C@@]5(C)C/C(=C/c6cccnc6)C(=O)C(C)(C)[C@@H]5CC[C@]43C)[C@@H]12 | 24.6% [100 µM] | 6.74% [100 µM] (active) | -19.7% [100 µM] (active) | 0.809% [100 µM] (active) | -8.8% [100 µM] (active) | 39.3% [100 µM] | 6.69% [100 µM] (active) | -14.3% [100 µM] (active) | 20.8% [100 µM] | 15.7% [100 µM] | 14.9% [100 µM] | -45.3% [100 µM] (active) | 40.6% [100 µM] | 27.8% [100 µM] | 11.7% [100 µM] | -61.9% [100 µM] (active) | -1.04% [100 µM] (active) | – | -8.42% [100 µM] (active) | –
4 | CC(C)CCSC1=CC(=O)c2ccccc2C1=O | 77% | 19.3% | -23.5% (active) | 0.131% (active) | 43.8% | 74.6% | 103% | 94.4% | 58.6% | 68.3% | 72% | 97% | 7.99% (active) | 92.3% | 37.8% | 67.8% | 74% | – | 27.2% | 86.3%
5 | CCOC(=O)c1nn(C2CCCCO2)c2ccc(NC(=O)CSc3nc4ccccc4c(=O)[nH]3)cc12 (configuration not stated) | 102% | 99.4% | 103% | 79.9% | 71.8% | 90.1% | 97.6% | 82.4% | 102% | 100% | 99.5% | 125% | 68.5% | 76.3% | 105% | 98.1% | 94.5% | 96.2% | 105% | –
6 | CSc1cccc([N+](=O)[O-])c1 | 110% | 96.6% | 103% | 101% | 99% | 110% | 106% | 96.2% | 103% | 102% | 100% | 90.2% | 115% | 110% | 96.9% | 99.8% | 98% | 92.5% | 111% | –
7 | CC1(C)S[C@@H]2[C@H](NC(=O)[C@H](C(=O)O)c3cccs3)C(=O)N2[C@H]1C(=O)O | 123% | 105% | 103% | 126% | 116% | 110% | 98.4% | 100% | 96.2% | 102% | 98.7% | 102% | 104% | 105% | 99.2% | 106% | 102% | 99.4% | 116% | –
8 | O=C(Nc1ccccc1)Nc1ccc(C(=O)/C=C/c2ccc(N3CCCC3)cc2)cc1 | 94.7% | 77.2% | 79.1% | 56.8% | 58.8% | 57.6% | 73.4% | 78.7% | 51.4% | 101% | 56.8% | 69.5% | 41% | 68% | 59.9% | 45% | 42.2% | 85.6% | 51.1% | –
9 | C1=C[C@H]2O[C@@H]1c1ccc3[nH]ccc3c12 | 116% | 53.3% | 102% | 93.4% | 92.5% | 104% | 103% | 107% | 91.6% | 86.3% | 78.8% | 87.7% | 83.4% | 96.8% | 98% | 90.4% | 78.8% | – | 94% | 103%
10 | O=C(N=c1n(-c2ccccc2)nc2n1CCN2C1=NCCN1C(=O)c1ccc(Cl)cc1)c1ccc(Cl)cc1 | 92.2% | 47.1% | 91.2% | 82.4% | 48.6% | 72.9% | 86.2% | 80.2% | 103% | 62.5% | 57% | 59.7% | 68.8% | 85.8% | 47.5% | 70.9% | 73.6% | – | 88.8% | –
11 | Cc1cc(-c2ccc(N=Nc3c(S(=O)(=O)O)cc4cc(S(=O)(=O)O)cc(N)c4c3O)c(C)c2)ccc1N=Nc1cc(S(=O)(=O)O)c2ccccc2c1O | 112% | 98% | 89% | 92.4% | 107% | 95.6% | 103% | 88.4% | 97.7% | 101% | 104% | 100% | 98.5% | 94.4% | 96.9% | 100% | 93.6% | – | 107% | 99.5%
12 | CCCCCCCCCCCCNC(=S)N/N=C/c1ccccc1O | 68.1% | 61.2% | 98.9% | 78.8% | 107% | 65.5% | 70.7% | 85.4% | 98.2% | 78.1% | 56.9% | 36.6% | 81.1% | 80.2% | 69.5% | 88.8% | 77.7% | 60.5% | 93.3% | –
13 | Oc1cc(Nc2ccnc3cc(Cl)ccc23)c2ncccc2c1 | 58.4% | 76.6% | 52% | 14.8% | 68.6% | 73.8% | 108% | 93.9% | 82.2% | 75.8% | 82% | 109% | 53.2% | 78.4% | 59.1% | 79.2% | 81.4% | – | 81.5% | 77.1%
14 | O=S(=O)(NCCNc1nccc(-c2c(-c3cccc(F)c3)nc3occn23)n1)c1ccc(C(F)(F)F)cc1 | 87.9% | 69.8% | 86.2% | 86.9% | 67.9% | 70.4% | 110% | 109% | 104% | 95.4% | 95.5% | 62.3% | 59.6% | 98% | 55.2% | 92% | 76.2% | 95.8% | 78.7% | –
15 | CC1(C)CC[C@]2(C(=O)O)CC[C@]3(C)C(=CC[C@@H]4[C@@]5(C)C/C(=C/c6ccco6)C(=O)C(C)(C)[C@@H]5CC[C@]43C)[C@@H]2C1 | -45% [100 µM] (active) | 10.5% [100 µM] | -80.7% [100 µM] (active) | -77.9% [100 µM] (active) | -68.5% [100 µM] (active) | -27.2% [100 µM] (active) | -56.2% [100 µM] (active) | -83.3% [100 µM] (active) | -23.7% [100 µM] (active) | -31.5% [100 µM] (active) | -38.6% [100 µM] (active) | -56.7% [100 µM] (active) | -15.6% [100 µM] (active) | -9.61% [100 µM] (active) | -16% [100 µM] (active) | -75.8% [100 µM] (active) | -89.7% [100 µM] (active) | -95.1% [100 µM] (active) | -79.5% [100 µM] (active) | –
